Compounds with a hit are over-represented: about 2.4% of the library has one in this group of screens.
CHT allo act = allosteric activators of human choline transporter CHT | CHT-expressing cells, membrane potential dye, choline EC20; stronger effect = higher value; LV-AA mutant CHT in HEK293 cells | AID 488977 | Q9GZV3 | hit rate 0.49% among 310,000 | B-score at 10 µM;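 active = initial fluorescence not abnormally high and integrated response B-score, plate-corrected, over 3 SD above library mean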
Target sequence (Q9GZV3 whole entry, looked up): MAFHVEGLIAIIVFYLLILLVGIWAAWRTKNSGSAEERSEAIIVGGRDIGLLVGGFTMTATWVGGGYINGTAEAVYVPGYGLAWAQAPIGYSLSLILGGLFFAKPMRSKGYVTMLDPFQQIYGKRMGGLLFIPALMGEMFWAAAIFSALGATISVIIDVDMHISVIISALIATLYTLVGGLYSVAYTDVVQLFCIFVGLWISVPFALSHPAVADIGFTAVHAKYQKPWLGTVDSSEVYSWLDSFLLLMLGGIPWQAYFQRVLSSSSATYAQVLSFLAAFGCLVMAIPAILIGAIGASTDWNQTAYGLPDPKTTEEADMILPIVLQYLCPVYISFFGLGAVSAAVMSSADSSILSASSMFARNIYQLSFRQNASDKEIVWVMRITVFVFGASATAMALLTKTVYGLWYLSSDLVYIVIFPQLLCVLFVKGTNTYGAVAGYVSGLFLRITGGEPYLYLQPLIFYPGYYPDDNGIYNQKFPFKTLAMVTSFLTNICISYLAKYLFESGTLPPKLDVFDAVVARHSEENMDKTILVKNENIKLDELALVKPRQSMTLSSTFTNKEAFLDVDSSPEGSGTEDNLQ
ANO1 block = mouse TMEM16A channel inhibition, primary screen | HEK293 TMEM16A/YFP iodide influx fluorescence, ionomycin | hit rate 1.2% among 310,000 | AID 588511 | Q8BHY3 | normalized B-score (activity score, 25-100; higher = stronger inhibition) at 10 µM;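 active = ratio plate-corrected score three or more library SD toward inhibition, starting fluorescence score within five deviations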;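 also: score derived from kinetic fluorescence span divided by baseline fluorescence per well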
ANO1 activ = activators or potentiators of mouse TMEM16A chloride channel; Q8BHY3; HEK293 TMEM16A/YFP-H148Q/I152L, iodide quench fluorescence; stronger effect = lower value; B-score at 10 µM; hit rate 0.3% among 340,000; AID 623877;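 active = fluorescence-ratio B-score plate-corrected deviation score at least 3 library SD below zero, with starting fluorescence score within 5 deviations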;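 also: channel opened by trigger with iodide after compound preincubation; score built on the fluorescence ratio of max minus min over baseline; more negative score means more quench and so TMEM16A activation or potentiation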
CHT block = inhibits the human high affinity choline transporter; CHT-expressing cells, membrane potential dye, choline response; stronger effect = lower value; hit rate 0.86% among 310,000; B-score at 10 µM;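 active = B-score over 3 SD under the library average, and starting fluorescence ratio not unusually high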;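 also: choline stimulus applied at its EC90 after an EC20 pre-addition; B-score computed on integrated fluorescence ratio after choline addition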
CHT block conf = human CHT inhibition, confirmatory screen; shares compounds with CHT block; CHT-expressing cells, choline membrane potential dye; LV-to-AA substituted CHT, HEK293 cells; CHT activity remaining % of control (stronger effect = lower value), % at 10 µM; hit rate 70% among 2,400; AID 493221;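 active = choline transporter activity left, mean of duplicates at 10 µM, below buffer-only control mean minus 3 SD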;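 also: depolarization triggered by choline at its EC90 following an EC20 pre-addition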
HEK293 MPD ctr = counter-screen for CHT inhibitors: effect in parental HEK293 cells. AID 493222. membrane potential dye, choline response; active = decrease or increase beyond buffer ±3SD. hit rate 4% among 2,400. shares compounds with CHT block. membrane potential ratio readout (active if shifted either direction beyond buffer ±3SD; no single direction) at 10 µM;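 also: parental cells lack the transporter so any hit is non-specific; ratio is peak minus trough fluorescence over baseline after EC90 choline challenge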
Numbers stand for hits; i = inactive; nt = not tested or not shown.

SMILES	CHT allo act	ANO1 block	ANO1 activ	CHT block	CHT block conf	HEK293 MPD ctr
COc1ccc(-c2nnnn2C(C)C)cc1S(=O)(=O)Nc1ccccc1	i	i	i	i	nt	nt
O=c1c2ccccc2nc(SCc2ccncc2)n1CC1CCCO1 (stereo not given)	i	i	i	-5	38%	i
CNc1oc(Cc2cccc3ccccc23)nc1C#N	i	i	i	-6.94	56.2%	i
Cc1nnc(Sc2nc3ccccc3o2)c2ccccc12	i	i	i	-5.9	27%	i
COc1ccccc1NC(=S)NCCN1CCOCC1	i	i	i	-8.35	i	i
O=C(Nc1cccnc1)c1ccc(COc2ccccc2Br)o1	i	i	i	-5.74	54.9%	i
Cc1nnc(SCC(=O)c2ccccc2)n1Cc1ccccc1	i	i	i	-5.3	47%	-8.6
CCOc1ccc(Cl)cc1S(=O)(=O)N1CCCC1	i	i	i	i	nt	nt
COc1cc(/C=C2\C(=N)N3N=C(S(C)(=O)=O)SC3=NC2=O)ccc1OS(=O)(=O)c1ccccc1	i	i	nt	i	nt	nt
Nc1nc(SCC(=O)O)[nH]c(=O)c1NC(=O)c1ccccc1F	i	i	i	i	nt	nt
CC1CCCCN1Cc1c(O)ccc2c(=O)c(-c3ccccc3)coc12 (stereo not given)	i	i	i	i	nt	nt
CCCN1CCN(C(=O)CCn2c(=O)c3cccn3c3cccnc32)CC1	i	i	i	i	nt	nt
Cc1ccc(C(=O)CSc2nnc(-c3ccco3)n2C)cc1	i	i	i	-5.39	68.6%	i
CCOc1ccc2nc(Cl)c(CN(C(C)=O)C3CCCCC3)cc2c1	i	i	i	-5.55	i	i
CCS(=O)(=O)C1=NN2C(=N)/C(=C\c3ccc(OS(=O)(=O)c4ccccc4)cc3)C(=O)N=C2S1	i	i	i	-8.7	42%	i
CC(C)CN(C(=O)c1ccc(S(=O)(=O)N2CCCCC2)cc1)C1CCS(=O)(=O)C1 (stereo not given)	nt	nt	i	nt	nt	nt
Cc1cc(=O)n2nc(N3CCCC(C(=O)NCCc4ccc(Cl)cc4)C3)sc2n1 (stereo not given)	i	i	i	i	nt	nt
Cc1nnc(NC(=O)CSc2nnc(CNC(=O)c3ccc(F)cc3)o2)s1	i	i	i	i	nt	nt
CN(C)c1nc(=NCc2cccs2)ss1	nt	nt	i	nt	nt	nt
CC(OC(=O)CCN1C(=O)c2cccc([N+](=O)[O-])c2C1=O)C(=O)Nc1cc(Cl)cc(Cl)c1 (stereo not given)	i	i	i	-6.59	60.4%	i
CCS(=O)(=O)C1=NSC2=NC(=O)/C(=C\c3ccc(OS(=O)(=O)c4ccccc4)c(OC)c3)C(=N)N21	i	i	i	-5.3	48%	i
Cc1ccc2nc(N3CC(C)OC(C)C3)nc(-c3ccccc3)c2c1 (stereo not given)	i	i	i	i	nt	nt
COc1ccc(OC)c(Nc2nc(N)c([N+](=O)[O-])c(NCc3ccccc3)n2)c1	i	i	i	-5	i	i
COc1ccccc1NS(=O)(=O)c1cc(C(=O)NCC(c2ccco2)N2CCCCC2)ccc1C (stereo not given)	i	i	i	-11.5	10.9%	i
CN(CC(=O)Nc1ccc(Cl)cc1)CC(=O)Nc1ccc(F)c(F)c1F	i	i	i	i	nt	nt
SMILES	CHT allo act	ANO1 block	ANO1 activ	CHT block	CHT block conf	HEK293 MPD ctr
Cn1cc(S(=O)(=O)CC(=O)Nc2ccc(Br)cc2)c2ccccc21	i	i	i	i	nt	nt
COc1ccc(C(C(=O)NC2CCCCC2)N(C(=O)c2ccco2)c2ccccc2C(C)=O)cc1OC (stereo not given)	i	i	i	-5.15	70.9%	i
O=C1CSC(=S)N1/N=C/c1c(F)cccc1F	i	i	i	-5.6	71%	i
Cc1ccc(S(=O)(=O)CC(O)COc2ccc(F)cc2Cl)cc1 (stereo not given)	i	i	i	-6.65	54.2%	i
N#C/C(=C/c1ccc(F)cc1)S(=O)(=O)c1ccccc1	i	i	i	i	nt	nt
COC(=O)/C(=C/c1c[nH]c2ccccc12)[N+](=O)[O-]	i	i	i	-4.94	58.2%	i
CCC(=O)N1CCc2cc(S(=O)(=O)CCC(=O)N(C)c3ccc(OC)cc3OC)ccc21	i	i	i	i	nt	nt
Brc1cnc(N2CCCCC2)nc1N1CCOCC1	i	i	i	i	nt	nt
COc1c(F)c(F)cc2c(=O)c(C(=O)O)cn(C3CC3)c12	i	i	i	i	nt	nt
COC(=O)NC(NC(=S)Nc1ccc([N+](=O)[O-])cc1)C(Cl)(Cl)Cl (stereo not given)	i	i	i	i	nt	nt
NC1=NC2(CCCCCC2)n2c(nc3ccccc32)N1	i	i	i	-5.5	15%	i
O=C(NCC1CCCC(CNC(=O)N2CCc3ccccc32)C1)N1CCc2ccccc21 (stereo not given)	i	i	i	i	nt	nt
